Screen size: about 48,000 compounds; about 13,000 (27%) showed an effect of 50% or more. Some of the results follow.

In the test the test system is Wolbachia pipientis. As to the kind of experiment: Anti-Wolbachia Cell-Based Screen. In kind it is functional. The arrangement: scale not given: in the data most compounds retested in dose-response had high values. The conditions noted are these: 5 µM.
In the case of `CC(=O)Nc1nc(C(=O)NC(C)c2ccc(F)cc2)cs1` (stereo not given), the “Percent Effect” value is listed as 33.73%.

Take `c1ccc(-c2nc3c(c(NCCCn4cncn4)n2)CCNCC3)nc1`: the “Percent Effect” value is -4.021%.

Consider `CC(=O)N1CCCN(Cc2ccon2)c2ccccc21`, for which the “Percent Effect” value turned out to be 1.908%.

On to `CCOC(=O)[C@H]1[C@@H](O)C(=O)N(C)C12CCN(C(=O)CC(C)C)CC2`, for which the “Percent Effect” value was found to be 122.2%.

Take `Cc1cn2c(n1)CCC(NC(=O)c1nc(C)ncc1Cl)C2` (stereo not given): the “Percent Effect” value is -6.875%.

`CC(C)Cc1nc(NC(=O)c2cccnc2)n[nH]1`: the “Percent Effect” value is on record as 118.7%.

Regarding `CCOc1ncccc1NC(=O)N1CCN(c2cccc(C)c2C)CC1`, the “Percent Effect” value is recorded as -4.888%.

For the molecule `CC(C)(O)C1CCN(C(=O)Nc2nc(-c3ccccc3)ns2)CC1`, the “Percent Effect” value is 6.519%.

`c1csc(CCC2CCCCN2Cc2noc(C3CC3)n2)c1` (stereo not given): the “Percent Effect” value is on record as 94.56%.

As to `CCN1CC2(CC1=O)CN(C(C)=O)CCN(C(=O)NC(C)C)C2` (stereo not given), the “Percent Effect” value was found to be 101.7%.

On to `CCC1=N[C@@]2(CC[C@@H]3CN(S(=O)(=O)N(C)C)C[C@@H]32)C(=O)N1CC(C)C`, for which the “Percent Effect” value is reported as -19.59%.

With `CN(C)S(=O)(=O)N1CCCC(c2cccc(Cc3ccc(F)cc3)n2)C1` (stereo not given), the “Percent Effect” value came out at 101%.

For the molecule `CCCC(O)CN1CCC(=O)N(C)Cc2cc(F)ccc21` (stereo not given), the “Percent Effect” value amounted to 92.66%.

As to `Cc1ccc(N2CCCC(N3CCC(CO)CC3)C2=O)cc1` (stereo not given), the “Percent Effect” value is reported as -5.905%.

For the molecule `Cc1ccc(N2CCCC(NCc3cnc(C)s3)C2)nn1` (stereo not given), the “Percent Effect” value is recorded as 95.67%.

In the case of `CN1CCC(NC(=O)[C@H]2CC[C@@H]3[C@@H](CCN3c3ncccn3)O2)CC1.O=C(O)C(F)(F)F.O=C(O)C(F)(F)F`, the “Percent Effect” value stood at 7.6%.

Regarding `O=C(C1CCCO1)N1CCC2(CC1)COCCN(Cc1cccnc1)C2.O=C(O)C(F)(F)F.O=C(O)C(F)(F)F` (stereo not given), the “Percent Effect” value was found to be 128.2%.

As to `Cc1nc(C)n(CC2CCCN(CCOc3ccc(F)cc3)C2)n1` (stereo not given), the “Percent Effect” value was 98.89%.

As for `COCCn1/c(=N\C(=O)CN(C)S(C)(=O)=O)sc2cc(C)ccc21`, the “Percent Effect” value was -2.711%.

Turning to `O=C(NCc1ccco1)N1CCC(n2cc(-c3ccccn3)nn2)CC1`, the “Percent Effect” value is 27.21%.

As to `CC(C)CN1CCS(=O)(=O)[C@@H]2CCN(S(=O)(=O)C3CC3)CC[C@@H]21.O=C(O)C(F)(F)F`, the “Percent Effect” value is reported as 4.008%.

On to `CCC1=N[C@@]2(CC[C@@H]3CN(S(C)(=O)=O)C[C@@H]32)C(=O)N1CC(C)C`, for which the “Percent Effect” value is recorded as -16.48%.

As for `Cn1cc(CN2CCCC(CCc3ccc(F)cc3F)C2)cn1` (stereo not given), the “Percent Effect” value is recorded as 13.59%.

On to `Cc1cc(N2CCN(C3CCSCC3)CC2)n2nc(C)c(C)c2n1`, for which the “Percent Effect” value was -17.53%.

With `CSc1cc2c(cc1NC(=O)NCC1CCOC1)OCCO2` (stereo not given), the “Percent Effect” value was determined as 0.9768%.

For `CCOc1ccccc1Nc1nc2c(C)nn(C)c2c(=O)n1C`, the “Percent Effect” value is reported as -3.425%.

`N#Cc1cccnc1OC1CCN(C(=O)c2cc(C3CC3)on2)CC1`: the “Percent Effect” value is recorded as -1.829%.

As for `Cn1cc(C[C@H]2[C@H](O)CCN2C(=O)C2CCOCC2)cn1`, the “Percent Effect” value was determined as -4.576%.

Turning to `NC(=O)[C@@H]1Cc2ccccc2CN1CCC(=O)N1CCOCC1`, the “Percent Effect” value was 8.62%.

With `CC(=O)N1C[C@@H]2C(=O)N(C)C3(CCN(C(=O)C(C)C)CC3)[C@@H]2C1`, the “Percent Effect” value is -11.94%.

As to `CN(Cc1nccs1)c1nccc(N2CCN[C@H]3CS(=O)(=O)C[C@H]32)n1`, the “Percent Effect” value is -5.478%.

Regarding `CS(=O)(=O)N1CCO[C@@H]2CN(C(=O)COC3CCCC3)C[C@@H]2C1`, the “Percent Effect” value is listed as -4.785%.

On to `CN1CCC/C1=N\S(=O)(=O)c1ccc(NC(=O)c2ccco2)cc1`, for which the “Percent Effect” value amounted to 116.6%.

As to `COc1ccc(CC(=O)N2CCCC(n3cc(C)cn3)C2)cc1F` (stereo not given), the “Percent Effect” value stood at -2.795%.

Turning to `CN(C)CC(=O)N1CC[C@H]2OCC[C@@]2(COCC2CC2)C1`, the “Percent Effect” value is on record as -4.204%.

For the molecule `Nc1cc2c(nn1)CCN(C(=O)c1cccc3c1OCCO3)C2`, the “Percent Effect” value amounted to 2.04%.

As for `Cc1nc(-c2ccc(Cl)s2)sc1C(=O)N(C)CC(N)=O`, the “Percent Effect” value was 2.802%.

For the molecule `CC(=O)NCCC(=O)Nc1cccc(N2CCN(CC3CC3)CC2)c1`, the “Percent Effect” value is 8.668%.

Turning to `Cc1ccc(CN2C[C@@H]3[C@@H](C(=O)N4CCCC4)CCS(=O)(=O)[C@@H]3C2)cc1.O=C(O)C(F)(F)F`, the “Percent Effect” value was -5.739%.

Regarding `COC(=O)N1CCCCC1C(=O)N1CCN(c2cccnc2)CC1` (stereo not given), the “Percent Effect” value is listed as -31.63%.

`Cc1ccnc(N2CCCC(c3nccn3C(C)C)C2)n1` (stereo not given): the “Percent Effect” value was 2.014%.

For the molecule `CCc1csc(C2CCCN(C(=O)c3ccc(OC)nc3)C2)n1` (stereo not given), the “Percent Effect” value is on record as 6.728%.

As for `c1ccc(-n2cc(CNC3CCc4ncnn4C3)cn2)cc1` (stereo not given), the “Percent Effect” value came out at 107.7%.

`CSCCC(NC(=O)c1ccc2ccccc2n1)C(=O)NC1CC1` (stereo not given): the “Percent Effect” value is recorded as 3.734%.

Regarding `CSC(C)CCN1CCC(n2cc(C3CCCCC3)nn2)CC1` (stereo not given), the “Percent Effect” value is listed as -13.53%.

With `CCN1CCOC(CNCc2ccc(C)s2)C1` (stereo not given), the “Percent Effect” value was 96.42%.

On to `Cn1nnnc1SCCNC(=O)C1CCN(C(=O)C2CCC2)CC1`, for which the “Percent Effect” value is given as 1.92%.

As to `CC(Nc1ncnc2sccc12)c1cnn(C)c1` (stereo not given), the “Percent Effect” value was -17.23%.

Regarding `Fc1ccccc1CN1C[C@H](OCC2CCOCC2)[C@H]2OCCC[C@H]21.O=C(O)C(F)(F)F`, the “Percent Effect” value is -9.213%.

Take `CC(C)N(Cc1nccn1C)C(=O)c1cc(Cl)c[nH]c1=O`: the “Percent Effect” value is listed as -15.2%.

For `CCC(C)(CC(=O)O)NC(=O)Cc1ccccc1Br` (stereo not given), the “Percent Effect” value is 0.3012%.

For the molecule `N#Cc1cc2c(=O)n(CC(O)C(F)(F)F)ccc2[nH]c1=O` (stereo not given), the “Percent Effect” value is -28.05%.

In the case of `CCOc1nnc(CN2CCC(c3nc4ccccc4[nH]3)CC2)s1`, the “Percent Effect” value was -10.51%.

In the case of `COc1ccc(CC(=O)N2CC[C@@H]3CN(C)S(=O)(=O)[C@@H]3CC2)cc1`, the “Percent Effect” value is reported as 96.9%.

On to `COC1CCN(S(=O)(=O)N2CC(c3ccccc3)C(C)(C)C2)CC1` (stereo not given), for which the “Percent Effect” value is 17.09%.

As for `CN(C)CCN1CCOCC12CCN(C(=O)C1CC1)CC2.O=C(O)C(F)(F)F.O=C(O)C(F)(F)F`, the “Percent Effect” value came to 105.8%.

Take `CC(=O)N1CCN(c2ccccc2CNc2cncc(C)c2)CC1`: the “Percent Effect” value was -7.391%.

With `Cc1ccc2c(c1)C(NC(=O)N(C)C)CC21CCN(CC2CC2)CC1.O=C(O)C(F)(F)F` (stereo not given), the “Percent Effect” value is 116.9%.

Turning to `COCCO[C@H]1CCN(c2ccc(C)nn2)[C@H]1Cc1cccnc1.O=C(O)C(F)(F)F.O=C(O)C(F)(F)F`, the “Percent Effect” value is 97.63%.

Consider `Cn1nccc1NC(=O)Cn1ccc(-c2ccc3c(c2)OCO3)n1`, for which the “Percent Effect” value is listed as 132.1%.

The record behind these values is ChEMBL document CHEMBL3988442, “University of Dundee, Small-Polar-MMV Screening Library” (2021).
